Screening data: PubChem BioAssay, Broad Institute
FGF22 binding: binders of human FGF22 protein, primary screen, FGF22 synaptogenesis inhibitor project, biophysical, thermal shift, single point | Fibroblast growth factor 22 (Homo sapiens), Q9HCT0 | recombinant FGF22 thermal shift, SYPRO orange fluorescence; percent of sucrose octasulfate shift, DMSO zero | activity (Tm shift, normalised), % at 9.99 µM | hit rate 1.5% among 340,000 | AID 651658, 2012;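 active = mean Tm shift, scaled 0 neutral to 100 positive control, at about 1.3% or above, every replicate too, limit read from the data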
dFosB activator: activators of delta FosB homodimer, primary screen, biochemical, fluorescence polarization, TAMRA-CDK5 oligo, single point | purified delta FosB; percent of positive-control signal above neutral wells | activation, % at 25 µM | hit rate 0.99% among 340,000 | AID 493131, 2011;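 active = mean activation above about 17%, with every replicate also reaching it, limit read from the data, passing the limit was not always enough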
SIRT5 inh: SIRT5 desuccinylase inhibitors, primary screen, biochemical, fluorescence imaging, single point, set 5; NAD-dependent protein deacylase sirtuin-5, mitochondrial (Homo sapiens), Q9NXA8; Purified SirT5, succinyl-peptide AMC, trypsin-coupled fluorescence; inhibition, % at 15 µM; hit rate 1.1% among 330,000; in the data active = inhibition above about 15%
PglD inh: C. jejuni PglD acetyltransferase inhibitors, primary screen, biochemical, DTNB colorimetric, single point; inhibition, % at 12.5 µM; hit rate 0.098% among 360,000; UDP-N-acetylbacillosamine N-acetyltransferase PglD (Campylobacter jejuni); purified PglD enzyme, DTNB colorimetric CoA detection; in the data active = inhibition above about 16%, passing the limit was not always enough
CDK5 p35 inh: inhibitors of human CDK5/p35 kinase, primary screen, biochemical, single concentration; Recombinant CDK5/p35, ADP-Glo luminescence, 60 min; inhibition, % at 10 µM; hit rate 0.01% among 330,000;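 active = highest replicate inhibition of at least 50% and at least 75% of replicates reaching 50%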;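 note: plate controls were DMSO neutral control for no effect and GW8510 at 10 µM for full effect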
Target sequence (Q00535 whole entry, looked up): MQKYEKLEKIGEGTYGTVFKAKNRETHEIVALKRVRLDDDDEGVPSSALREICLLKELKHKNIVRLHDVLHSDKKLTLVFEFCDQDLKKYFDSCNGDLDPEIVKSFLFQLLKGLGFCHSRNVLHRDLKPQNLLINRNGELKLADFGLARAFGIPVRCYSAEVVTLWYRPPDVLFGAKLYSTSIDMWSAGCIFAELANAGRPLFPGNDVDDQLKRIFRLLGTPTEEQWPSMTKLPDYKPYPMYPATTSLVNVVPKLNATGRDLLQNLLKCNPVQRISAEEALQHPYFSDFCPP
Target sequence (Q15078 whole entry, looked up): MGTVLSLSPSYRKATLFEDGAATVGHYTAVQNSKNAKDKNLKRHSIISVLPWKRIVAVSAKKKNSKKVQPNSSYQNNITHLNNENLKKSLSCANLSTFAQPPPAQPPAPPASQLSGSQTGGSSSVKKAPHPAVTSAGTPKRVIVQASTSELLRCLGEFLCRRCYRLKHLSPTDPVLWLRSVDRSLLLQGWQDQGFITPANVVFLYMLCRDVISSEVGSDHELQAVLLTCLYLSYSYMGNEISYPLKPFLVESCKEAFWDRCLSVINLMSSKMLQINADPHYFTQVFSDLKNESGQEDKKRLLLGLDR
PvdQ inh: P. aeruginosa PvdQ acylase inhibitors, primary screen, biochemical, fluorescence, plate reader and imaging, single point; inhibition, % at 10 µM; PvdQ acylase [Pseudomonas aeruginosa LESB58]; AID 488965, 2010; purified PvdQ acylase; hit rate 0.063% among 340,000; in the data active = inhibition above about 30%, passing the limit was not always enough;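 note: 0% = vehicle neutral wells and 100% = reference inhibitor wells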
Active calls of the source: *; ! = a repeat was not active. An excerpt weighted towards active compounds, which were near 2.8% of everything screened.

What do the screens show for `CCNC(=O)C[C@@H]1CC[C@@H]2[C@@H](COc3ccc(NC(=O)Cc4cccs4)cc3C(=O)N2C)O1`?
FGF22 binding: 0; SIRT5 inh: -5; PglD inh: 1

Results for CC(OC(=O)C1CC1)C(=O)Nc1cc(C(F)(F)F)ccc1Cl (stereo not drawn) ?
FGF22 binding: 44*; dFosB activator: 1; SIRT5 inh: -1; PglD inh: -3; CDK5 p35 inh: 0; PvdQ inh: -14

How did O=C(NC(=S)Nc1nc(-c2cccc([N+](=O)[O-])c2)cs1)c1cc(Cl)ccc1Cl do in these assays?
FGF22 binding: 0; dFosB activator: -4; SIRT5 inh: -5; PglD inh: 0; CDK5 p35 inh: 2; PvdQ inh: 23

What do the screens show for `Cc1ccc(S(=O)(=O)Nc2ccc3c(c2)CC(=O)N([C@H](C)CO)C[C@@H](C)[C@@H](CN(C)C(=O)Nc2ccccc2)O3)cc1`?
FGF22 binding: 0; SIRT5 inh: -2; PglD inh: 5

How did CN1c2ccc(C#Cc3cccnc3)cc2[C@@H]2[C@@H](CCN2S(=O)(=O)c2cccc(F)c2)[C@H]1CO do in these assays?
FGF22 binding: 0; SIRT5 inh: 2; PglD inh: -1

What do the screens show for `C[C@H](CO)N1C[C@H](C)[C@@H](CN(C)C(=O)Cc2ccccc2)Oc2ncc(C#Cc3ccccc3F)cc2C1=O`?
FGF22 binding: 0; SIRT5 inh: 6; PglD inh: 2

Results for O=C(Cc1ccccn1)N[C@@H]1C=C[C@H](CC(=O)N2CCCCC2)O[C@@H]1CO ?
FGF22 binding: -5; SIRT5 inh: 0; PglD inh: -2

How did COc1ccc(NC(=O)CSc2ccc(-c3ccccn3)nn2)cc1OC do in these assays?
FGF22 binding: 43*; dFosB activator: -6; SIRT5 inh: -7; PglD inh: 3; CDK5 p35 inh: 0; PvdQ inh: -3

How did C[C@@H]1CN([C@@H](C)CO)C(=O)Cc2cc(NS(=O)(=O)c3ccccc3)ccc2O[C@H]1CN(C)Cc1ccc(Cl)c(Cl)c1 do in these assays?
FGF22 binding: 0; SIRT5 inh: 20*; PglD inh: 1

What do the screens show for `COC(=O)Cc1nnn2c1[C@H](C)[C@@H](OC)c1cccc(Cl)c1-2`?
FGF22 binding: 82*

What do the screens show for `N#CCC(=O)c1ccccc1Oc1ccc(Cl)cc1`?
FGF22 binding: 44*; dFosB activator: -7; SIRT5 inh: 0; CDK5 p35 inh: -2; PvdQ inh: -8

How did O=S(=O)(Cc1ccc(Cl)cc1)c1ccccc1-c1nnc(-c2ccc(Cl)cc2)o1 do in these assays?
dFosB activator: -4; CDK5 p35 inh: 0; PvdQ inh: 1

What do the screens show for `COC(=O)c1cc(-c2ccc(OC)cc2)on1`?
FGF22 binding: 0; dFosB activator: -15; SIRT5 inh: -3; PglD inh: 2; CDK5 p35 inh: -2; PvdQ inh: 95*

How did COCCCNc1ncnc2c1sc1nc(-c3ccco3)c3c(c12)CC(C)(C)OC3 do in these assays?
FGF22 binding: 0; dFosB activator: -40; SIRT5 inh: 19*; CDK5 p35 inh: 0; PvdQ inh: -5

Results for O=C(CSc1ncnc2ccccc12)Nc1cccc(S(=O)(=O)N2CCCC2)c1 ?
FGF22 binding: 43*; dFosB activator: -16; SIRT5 inh: 0; PglD inh: 6; CDK5 p35 inh: -1; PvdQ inh: -10

How did C[C@@H]1CN([C@H](C)CO)C(=O)c2cc(NC(=O)Nc3ccc(F)cc3)ccc2O[C@@H](C)CCCCO[C@@H]1CN(C)C(=O)C1CCCCC1 do in these assays?
FGF22 binding: -1; SIRT5 inh: 5; PglD inh: 2

What do the screens show for `COc1ccc(S(=O)(=O)N(C)C[C@H]2OCCCC[C@H](C)Oc3ccc(NS(=O)(=O)c4ccc(F)cc4)cc3C(=O)N([C@H](C)CO)C[C@@H]2C)cc1`?
FGF22 binding: 0; SIRT5 inh: 18*; PglD inh: 0

What do the screens show for `CN1C(=O)c2cc(NC(=O)c3cccc(F)c3)ccc2OC[C@H]2O[C@H](CC(=O)Nc3ccccc3)CC[C@@H]21`?
FGF22 binding: 0; SIRT5 inh: 2; PglD inh: 0

How did O=C(O)c1ccc(COc2ccc([N+](=O)[O-])cc2)o1 do in these assays?
FGF22 binding: 0; dFosB activator: 7; SIRT5 inh: 19*; CDK5 p35 inh: -1; PvdQ inh: -5

How did Cc1cc(C)nc(N/N=C/C2=C(N3CCOCC3)C(=C\c3ccc(Cl)cc3)/CC2)n1 do in these assays?
dFosB activator: -10; CDK5 p35 inh: 1; PvdQ inh: -9

How did CO/N=C\CC(=O)Nc1ccc(F)cc1 do in these assays?
dFosB activator: -2; PglD inh: -2; CDK5 p35 inh: 1; PvdQ inh: 4

Results for Cc1noc(C)c1S(=O)(=O)Nc1ccc2c(c1)C(=O)N([C@@H](C)CO)C[C@@H](C)[C@H](CN(C)CC1CC1)O2 ?
FGF22 binding: 0; SIRT5 inh: -1; PglD inh: -3

How did CC(=O)N1N=C(N)SC12CCCC2 do in these assays?
FGF22 binding: 0; dFosB activator: 0; SIRT5 inh: 20*; PglD inh: 8; CDK5 p35 inh: 0; PvdQ inh: -15

How did Cn1cnc2c(NCc3ccco3)ncnc21 do in these assays?
FGF22 binding: 0; dFosB activator: -7; SIRT5 inh: 30*; PglD inh: -3; CDK5 p35 inh: 2; PvdQ inh: -10

How did Nc1ccc(C2=Nc3cccc4cccc(c34)N2)cc1 do in these assays?
FGF22 binding: 43*; dFosB activator: 41*; SIRT5 inh: 4; PglD inh: 5; CDK5 p35 inh: 1; PvdQ inh: -12

What do the screens show for `Cc1ccc(C(C#N)c2ccc3c(C(F)(F)F)cc(C(F)(F)F)nc3n2)cc1` (stereo not drawn)?
dFosB activator: -5; CDK5 p35 inh: 3; PvdQ inh: -11

Results for Cn1c(=S)[nH]c2sc3c(c2c1=O)CCC(C(C)(C)C)C3 (stereo not drawn) ?
FGF22 binding: 0; dFosB activator: -4; SIRT5 inh: 35*; CDK5 p35 inh: 1; PvdQ inh: 4
